Results filed as inconclusive are left out. A call without a number means that no potency is given here. The source made the active and inactive calls. Unless noted, calls follow the shape of the dose curve; as a rule, active = well fitted curve in the direction sought with a large enough effect; inconclusive = small, poorly fitted or top-dose-only effect, or another doubt; inactive = no such curve, though single readings can be large; an effect the other way counts as inactive or inconclusive.
Assays:
[1] = molecular target: T1, Tyrosine-protein phosphatase non-receptor type substrate 1 (Homo sapiens) + Leukocyte surface antigen CD47 (Homo sapiens) (UniProt P78324+Q08722); experiment: CD47-SIRPalpha protein protein interaction - LANCE assay qHTS validation (AID 1347057; active = well fitted curve in the direction sought with a large enough effect in the signal ratio, with a control signal flat, not every such curve was filed as active; the % refers to the signal ratio; also: potency is read from the fitted curve at half-maximal effect)
T1 sequence (P78324 whole entry, looked up): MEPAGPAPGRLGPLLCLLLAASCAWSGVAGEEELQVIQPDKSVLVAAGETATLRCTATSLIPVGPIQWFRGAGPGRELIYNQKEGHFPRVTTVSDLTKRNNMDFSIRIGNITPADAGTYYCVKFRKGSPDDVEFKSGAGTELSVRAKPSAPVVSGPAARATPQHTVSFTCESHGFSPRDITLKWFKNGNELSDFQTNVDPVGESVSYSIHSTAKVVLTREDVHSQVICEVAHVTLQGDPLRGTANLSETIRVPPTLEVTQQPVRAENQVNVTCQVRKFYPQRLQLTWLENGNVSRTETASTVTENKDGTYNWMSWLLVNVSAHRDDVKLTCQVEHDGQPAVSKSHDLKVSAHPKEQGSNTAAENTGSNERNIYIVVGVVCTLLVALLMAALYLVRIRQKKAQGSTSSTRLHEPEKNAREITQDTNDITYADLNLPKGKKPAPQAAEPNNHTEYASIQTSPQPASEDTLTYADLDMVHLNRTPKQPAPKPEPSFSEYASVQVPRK
T1 sequence (Q08722 whole entry, looked up): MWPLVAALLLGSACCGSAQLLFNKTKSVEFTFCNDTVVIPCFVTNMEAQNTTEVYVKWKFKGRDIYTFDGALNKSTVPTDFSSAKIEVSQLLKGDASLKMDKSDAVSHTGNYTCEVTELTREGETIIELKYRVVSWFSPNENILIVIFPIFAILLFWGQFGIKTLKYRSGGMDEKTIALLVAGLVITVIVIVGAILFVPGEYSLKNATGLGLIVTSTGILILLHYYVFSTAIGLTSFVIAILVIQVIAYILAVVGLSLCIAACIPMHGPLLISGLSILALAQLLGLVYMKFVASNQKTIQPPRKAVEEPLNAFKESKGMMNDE
Method in brief: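 First, His-tagged CD47 and Eu-labelled anti-His antibody met the compound for 30 min; next, site-specifically biotinylated SIRPalpha was added for 30 min; finally streptavidin-APC was added before reading the TR-FRET ratio.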

[2] = molecular target: T1, Tyrosine-protein phosphatase non-receptor type substrate 1 (Homo sapiens) + Leukocyte surface antigen CD47 (Homo sapiens); experiment: CD47-SIRPalpha protein protein interaction - Alpha assay qHTS validation (AID 1347059);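 also: bead proximity luminescence from CD47 binding SIRPalpha after compound preincubation with SIRPalpha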; also: potency is read from the fitted curve at half-maximal effect
Method in brief: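 Binding is measured by AlphaScreen proximity: Ni-NTA acceptor beads capture His-CD47, streptavidin donor beads capture biotin-SIRPalpha. Each of three additions (SIRPalpha with compound, CD47, beads) incubates 30 min at room temperature protected from light.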

[3] = molecular target: Parathyroid hormone/parathyroid hormone-related peptide receptor (Homo sapiens) (UniProt Q03431); experiment: qHTS for PTHR1 Agonists: Optimization Screen against the NCGC LOPAC library (AID 1347079);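 also: GloSensor cAMP luminescence in HEK-293 GP2 cells expressing human PTHR1 with IBMX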
Sequence of Parathyroid hormone/parathyroid hormone-related peptide receptor (Homo sapiens) (Q03431 whole entry, looked up): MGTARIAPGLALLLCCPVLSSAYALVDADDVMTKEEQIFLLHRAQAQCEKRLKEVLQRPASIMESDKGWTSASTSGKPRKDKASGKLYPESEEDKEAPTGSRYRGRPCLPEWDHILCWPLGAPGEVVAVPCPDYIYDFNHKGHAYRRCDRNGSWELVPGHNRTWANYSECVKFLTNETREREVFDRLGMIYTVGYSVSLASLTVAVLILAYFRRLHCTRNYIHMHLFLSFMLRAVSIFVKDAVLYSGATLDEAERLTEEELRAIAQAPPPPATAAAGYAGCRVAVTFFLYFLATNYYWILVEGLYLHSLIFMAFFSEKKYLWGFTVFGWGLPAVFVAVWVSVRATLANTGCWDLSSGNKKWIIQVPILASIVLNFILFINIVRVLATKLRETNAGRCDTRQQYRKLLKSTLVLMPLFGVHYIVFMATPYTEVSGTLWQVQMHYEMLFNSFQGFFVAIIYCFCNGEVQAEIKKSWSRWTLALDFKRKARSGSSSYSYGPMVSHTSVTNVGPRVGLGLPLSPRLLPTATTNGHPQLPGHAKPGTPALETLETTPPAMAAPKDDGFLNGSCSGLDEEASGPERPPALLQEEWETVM
Method in brief: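 Agonist readout: GloSensor cAMP luminescence, read after 15 min at room temperature. HEK-293-derived GP2 line carries PTHR1; compounds tested as a titration for 1 hr at 37C in presence of IBMX. M-PTH (1-15) served as control.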

[4] = qHTS for Inhibitors of the Functional Ribonucleoprotein Complex (vRNP) of Lassa (LASV) Arenavirus: LASV Primary Screen - GLuc reporter signal (AID 1347082; calls by dose curve; tested in HEK293 reporter line; also: series mostly up to about 57 µM; nearly all actives have a fitted effect of over 60% in size)
[5] = qHTS for Inhibitors of the Functional Ribonucleoprotein Complex (vRNP) of Lassa (LASV) Arenavirus: Viability assay - alamar blue signal for LASV Primary Screen (AID 1347083; calls by dose curve; tested in HEK293 reporter line; also: series mostly up to about 57 µM; nearly all actives have a fitted effect of over 80% in size)
[6] = qHTS for Inhibitors of the Functional Ribonucleoprotein Complex (vRNP) of Lymphocytic Choriomeningitis Arenaviruses (LCMV): Viability assay - alamar blue signal for LCMV Primary Screen (AID 1347085; calls by dose curve; tested in HEK293 reporter line; also: series mostly up to about 57 µM; nearly all actives have a fitted effect of over 80% in size)
[7] = molecular target: Nucleoprotein (Lymphocytic choriomeningitis virus (strain Armstrong)) (UniProt P09992); experiment: qHTS for Inhibitors of the Functional Ribonucleoprotein Complex (vRNP) of Lymphocytic Choriomeningitis Arenaviruses (LCMV): LCMV Primary Screen - GLuc reporter signal (AID 1347086; calls by dose curve; also: series mostly up to about 57 µM; nearly all actives have a fitted effect of over 70% in size)
Sequence of Nucleoprotein (Lymphocytic choriomeningitis virus (strain Armstrong)) (P09992 whole entry, looked up): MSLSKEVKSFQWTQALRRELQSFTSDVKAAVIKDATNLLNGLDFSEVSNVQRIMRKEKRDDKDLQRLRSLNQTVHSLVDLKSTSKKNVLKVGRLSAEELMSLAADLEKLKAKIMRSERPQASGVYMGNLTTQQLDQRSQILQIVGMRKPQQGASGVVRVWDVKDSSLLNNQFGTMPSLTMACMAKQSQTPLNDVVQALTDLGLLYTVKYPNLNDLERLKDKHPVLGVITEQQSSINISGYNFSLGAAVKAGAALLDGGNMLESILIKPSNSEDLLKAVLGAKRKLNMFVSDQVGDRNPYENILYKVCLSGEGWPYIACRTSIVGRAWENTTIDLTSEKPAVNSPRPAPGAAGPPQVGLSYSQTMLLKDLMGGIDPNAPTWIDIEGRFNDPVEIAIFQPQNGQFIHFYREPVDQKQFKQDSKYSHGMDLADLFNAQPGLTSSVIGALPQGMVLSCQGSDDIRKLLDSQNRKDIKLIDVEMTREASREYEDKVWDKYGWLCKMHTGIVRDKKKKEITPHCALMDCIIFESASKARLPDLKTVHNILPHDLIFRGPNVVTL

[8] = molecular target: T1, Tyrosine-protein phosphatase non-receptor type substrate 1 (Homo sapiens) + Leukocyte surface antigen CD47 (Homo sapiens); experiment: CD47-SIRPalpha protein protein interaction - HTRF assay qHTS validation (AID 1347058; active = well fitted curve in the direction sought with a large enough effect in the signal ratio, not every such curve was filed as active; the % refers to the signal ratio;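 also: recombinant soluble extracellular CD47 with His tag and biotinylated SIRPalpha domains; series mostly up to about 38 µM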)
Method in brief: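 TR-FRET read (Ch1/Ch2 ratio) of soluble extracellular CD47 and Avi-biotinylated SIRPalpha domains in PBS pH 7.4 with 0.05% IGEPAL; 7-point compound titration. Sequential 30 min room-temperature steps; non-biotinylated SIRPalpha as control inhibitor.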

SMILES	Potency [1]	Potency [2]	Potency [3]	Potency [4]	Potency [5]	Potency [6]	Potency [7]	outcome [8]
O=S1(=O)N(CCN2CC=C(c3c[nH]c4cc(F)ccc34)CC2)c2cccc3c2N1CCC3	inactive	inactive	inactive	inactive	inactive	inactive	inactive	–
CN1CCC(c2c[nH]c3ccc(O)cc23)CC1	inactive	inactive	–	inactive	inactive	inactive	inactive	–
Oc1ccc2c3c1O[C@H]1c4oc5ccccc5c4C[C@@]4(O)C(C2)N(CC2CC2)CCC314 (stereo partly specified)	inactive	–	–	–	inactive	inactive	–	inactive
C[Se]C[C@H](N)C(=O)O	–	–	inactive	inactive	inactive	inactive	inactive	–
Cc1sc2ccccc2c1CC1=NCCN1	inactive	inactive	inactive	inactive	inactive	inactive	inactive	–
CC(=O)c1c(O)c(C)c(O)c(Cc2c(O)c3c(c(C(=O)/C=C/c4ccccc4)c2O)OC(C)(C)C=C3)c1O	inactive	16.5 µM (active)	–	inactive	inactive	inactive	inactive	–
CN1CCc2cc(O)cc3c2[C@H]1Cc1ccc(O)c(O)c1-3	–	inactive	–	inactive	inactive	inactive	inactive	–
N[C@@H](Cn1oc(=O)[nH]c1=O)C(=O)O	inactive	inactive	–	inactive	inactive	inactive	inactive	–
COc1ccc2[nH]c3c(c2c1)CCNC3	inactive	–	inactive	inactive	inactive	inactive	inactive	–
NC(=O)c1cc(N2CC2)c([N+](=O)[O-])cc1[N+](=O)[O-]	inactive	–	inactive	inactive	inactive	–	inactive	–
NC(C(=O)O)c1cc(=O)[nH]o1 (stereo unspecified)	inactive	inactive	inactive	inactive	inactive	inactive	inactive	–
C[C@]12Cc3cn4c(nc3C=C1CCC1C2CC[C@@]2(C)[C@H]1CC[C@@]2(O)C#N)nc1ccccc14 (stereo partly specified)	inactive	inactive	inactive	–	–	–	–	–
O=[N+]([O-])/C=C/c1ccc2c(c1)OCO2	inactive	inactive	inactive	inactive	–	inactive	inactive	–
O=[N+]([O-])c1ccc2nc(N3CCNCC3)ccc2c1	inactive	inactive	inactive	inactive	inactive	inactive	inactive	–
CN1CCc2cccc(Cl)c2CC1	inactive	inactive	–	inactive	inactive	inactive	inactive	–
C[N+](C)(C)CC#CCN1CCCC1=O	–	inactive	inactive	inactive	inactive	inactive	inactive	inactive
COc1ccc2c(c1)C13CCCCC1C(C2)N(C)CC3 (stereo unspecified)	inactive	inactive	inactive	inactive	inactive	inactive	inactive	–
CCCN1CCc2cccc3c2[C@H]1Cc1ccc(O)c(O)c1-3	–	inactive	inactive	inactive	inactive	inactive	inactive	–
O=[N+]([O-])c1cc(O)c(O)c([N+](=O)[O-])c1	inactive	inactive	–	inactive	inactive	inactive	inactive	–
NC(Cc1cc(O)c(O)cc1O)C(=O)O (stereo unspecified)	13.1 µM (active)	0.927 µM (active)	inactive	inactive	inactive	inactive	inactive	–
NC(=O)CI	–	inactive	–	inactive	inactive	inactive	inactive	inactive
CC(=O)OCC1=C(C(=O)O)N2C(=O)[C@@H](NC(=O)CCC[C@@H](N)C(=O)O)[C@H]2SC1	4.65 µM (active)	0.414 µM (active)	inactive	inactive	inactive	inactive	inactive	–
C[N+]1(C)CCN(c2ccccc2)CC1	–	inactive	inactive	inactive	inactive	inactive	inactive	inactive
CCCN1CCc2cc(O)cc3c2[C@H]1Cc1ccc(O)c(O)c1-3	–	inactive	–	inactive	inactive	inactive	inactive	–
C[C@H](N)CN1CCc2ccc(Br)cc21	inactive	inactive	inactive	inactive	inactive	inactive	inactive	–
O=c1ccc2[nH]cc(C3=CCNCC3)c2[nH]1	inactive	inactive	–	–	–	–	–	–
O=P(O)(O)C(Cl)(Cl)P(=O)(O)O	–	–	–	inactive	inactive	inactive	inactive	–
C[C@@H]1[C@@H]2Cc3ccc(O)cc3[C@@]1(C)CCN2CC1CC1	–	–	–	inactive	inactive	inactive	inactive	–

— PubChem BioAssay (NCATS)
